# Experimental data published in the supplement of paper PMC9023506.
# Where a name gives a salt, the structure may show the parent alone.
# Test system: Danio rerio larvae (5 dpf)
# Assay: optomotor response to green moving lines, difference vs DMSO (percentage points (treated minus DMSO)); higher = more of the behaviour than the DMSO vehicle control
# Details: 10 µM; exposure time: 3 h pre-incubation + 3 h imaging
# Method: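 5-dpf wild-type zebrafish larvae were imaged in 96-well plates. They were treated with 190 Tocris FDA-approved drugs at 10 µM (1 µl/ml DMSO) for 3 h before and 3 h during imaging at 28.5 °C, 48 larvae per drug. Automated image analysis gave % time moving and optomotor responses. Values are drug group mean minus DMSO vehicle mean (n=844), in percentage points, for 10 behaviours.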
row,SMILES,optomotor response to green moving lines
1,CCCN(CCC)S(=O)(=O)c1ccc(C(=O)O)cc1 [Probenecid],10.3
2,Nc1ncn([C@H]2C[C@H](O)[C@@H](CO)O2)c(=O)n1 [Decitabine],0.0025
3,CC(=O)Nc1ccc(O)cc1 [Acetaminophen],8.32
4,COc1cc(N)c(Cl)cc1C(=O)NC1CCN(CCCOc2ccc(F)cc2)CC1OC (stereo not given) [Cisapride],5.81
5,CCOC(=O)c1ncn2c1CN(C)C(=O)c1cc(F)ccc1-2 [Flumazenil],15
6,CN1CCN(CCCN2c3ccccc3Sc3ccc(Cl)cc32)CC1 [Prochlorperazine dimaleate],3.92
7,CC(C)C(=O)Nc1ccc([N+](=O)[O-])c(C(F)(F)F)c1 [Flutamide],-1.99
8,OC(CNCC(O)C1CCc2cc(F)ccc2O1)C1CCc2cc(F)ccc2O1 (stereo not given) [Nebivolol hydrochloride],-4.67
9,COC(c1ccccc1)(c1ccccc1)[C@H](Oc1nc(C)cc(C)n1)C(=O)O [Ambrisentan],-4.71
10,COc1ccc(C[C@@H](C)NC[C@H](O)c2ccc(O)c(NC=O)c2)cc1 [Arformoterol tartrate],0.317
11,NC(=O)OCC(COC(N)=O)c1ccccc1 [Felbamate],-9.03
12,CN(C)CCc1c[nH]c2ccc(Cn3cncn3)cc12 [Rizatriptan benzoate],3.24
13,COc1ccc(Cl)cc1C(=O)NCCc1ccc(S(=O)(=O)NC(=O)NC2CCCCC2)cc1 [Glibenclamide],9.49
14,CCOC(=O)N1CCC(=C2c3ccc(Cl)cc3CCc3cccnc32)CC1 [Loratidine],-5.38
15,Cc1ccc(NC(=O)c2ccc(CN3CCN(C)CC3)cc2)cc1Nc1nccc(-c2cccnc2)n1 [Imatinib mesylate],-13.4
16,CC(C)COCC(CN(Cc1ccccc1)c1ccccc1)N1CCCC1 (stereo not given) [Bepridil hydrochloride],-2.16
17,OCc1cc(C(O)CNCCCCCCOCCCCc2ccccc2)ccc1O (stereo not given) [Salmeterol xinafoate],-6.89
18,CC(=O)NC[C@H]1CN(c2ccc(N3CCOCC3)c(F)c2)C(=O)O1 [Linezolid],5.36
19,CC(C)(C(=O)O)c1ccc(C(O)CCCN2CCC(C(O)(c3ccccc3)c3ccccc3)CC2)cc1 (stereo not given) [Fexofenadine hydrochloride],3.69
20,OCCOCCN1CCN(C2=Nc3ccccc3Sc3ccccc32)CC1 [Quetiapine hemifumarate],10.3

row,SMILES,optomotor response to green moving lines
1,Cc1cc2c(s1)Nc1ccccc1N=C2N1CCN(C)CC1 [Olanzapine],8.6
2,C=CC(=O)N1CCC[C@@H](n2nc(-c3ccc(Oc4ccccc4)cc3)c3c(N)ncnc32)C1 [Ibrutinib],-2.12
3,Cc1ccsc1C(=CCCN1CCC[C@@H](C(=O)O)C1)c1sccc1C [Tiagabine hydrochloride],8.59
4,CC(C)n1c(/C=C/C(O)CC(O)CC(=O)O)c(-c2ccc(F)cc2)c2ccccc21 (stereo not given) [Fluvastatin sodium],-3.1
5,CCCCCOC(=O)Nc1nc(=O)n([C@@H]2O[C@H](C)[C@@H](O)[C@H]2O)cc1F [Capecitabine],1.46
6,COc1ccc([C@@H]2Sc3ccccc3N(CCN(C)C)C(=O)[C@@H]2OC(C)=O)cc1 [Diltiazem hydrochloride],-3.02
7,N[C@@H]1[C@H]2CN(c3nc4c(cc3F)c(=O)c(C(=O)O)cn4-c3ccc(F)cc3F)C[C@@H]12 [Trovafloxacin mesylate],-4.23
8,NS(=O)(=O)Cc1noc2ccccc12 [Zonisamide],8.43
9,Cc1c(-c2ccc(O)cc2)n(Cc2ccc(OCCN3CCCCCC3)cc2)c2ccc(O)cc12 [Bazedoxifene acetate],-2.2
10,COc1ccccc1OCC(O)CN1CCN(CC(=O)Nc2c(C)cccc2C)CC1 (stereo not given) [Ranolazine dihydrochloride],-0.274
11,COc1cc2nc(N3CCN(C(=O)c4ccco4)CC3)nc(N)c2cc1OC [Prazosin hydrochloride],-10.2
12,C=C1[C@H](CO)[C@@H](O)C[C@@H]1n1cnc2c(=O)[nH]c(N)nc21 [Entecavir],0.498
13,COc1cc2nccc(Oc3ccc(NC(=O)C4(C(=O)Nc5ccc(F)cc5)CC4)cc3)c2cc1OC,9.65
14,CC(C)c1nc(N(C)S(C)(=O)=O)nc(-c2ccc(F)cc2)c1/C=C/[C@@H](O)C[C@@H](O)CC(=O)O [Rosuvastatin calcium],2.28
15,OCCN1C[C@H](O)[C@@H](O)[C@H](O)[C@H]1CO [Miglitol],2.58
16,CCC(C)(C)C(=O)O[C@H]1C[C@@H](C)C=C2C=C[C@H](C)[C@H](CC[C@@H]3C[C@@H](O)CC(=O)O3)[C@H]21 [Simvastatin],4.17
17,Nc1cc(N2CCCCC2)nc(N)[n+]1[O-] [Minoxidil],-7.05
18,Nc1cccc2c1CN(C1CCC(=O)NC1=O)C2=O (stereo not given) [Lenalidomide],7.44
19,CNC(=O)c1ccccc1Sc1ccc2c(/C=C/c3ccccn3)n[nH]c2c1 [Axitinib],2.99
20,CCCCNc1cc(C(=O)O)cc(S(N)(=O)=O)c1Oc1ccccc1 [Bumetanide],5.17
